This passage reports Potency results from PubChem BioAssay AID720565 (National Center for Advancing Translational Sciences (NCATS), 2013).

The structures appear in SMILES notation. Results filed as inconclusive are left out. The source made the active and inactive calls. Calls follow the shape of the dose curve; as a rule, active = well fitted activation curve with a large enough effect; inconclusive = small, poorly fitted or top-dose-only effect; inactive = no such curve, though single readings can be large or run the other way.

This assay can be described thus: qHTS for small molecules that induce genotoxicity in ELG1 expressing cells: Confirmatory Assay for Cherry-picked Compounds. Also: nearly all actives have a fitted effect of over 35% in size. In short, it runs like this:
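Cells carrying the ELG1-luciferase reporter were exposed to compound for 16 hr at 37 C, 5% CO2, at 2,000 cells per well. Rise in luciferase activity, read with ONE-Glo after 30 min at room temperature, indicates genotoxic stress.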
On the technique in general: In qHTS, concentration-response curves come from the screen itself.
Potency is read from the fitted curve at half-maximal effect.

As to `Cc1noc(C)c1-c1ccc2ncnc(NCc3ccc(F)c(F)c3)c2c1`, the Potency was 15.8 µM (active). Under `Nc1ccc2cccnc2c1` stands 1.77 µM (active); under `COCC(C)n1c(C)cc(C(=O)COC(=O)c2cc(=O)[nH]c3ccccc23)c1C` (configuration not stated), 2.23 µM (active). On to `Cc1c(C(=O)Nc2nccs2)oc2ccc(Br)cc12`, for which the Potency is 11.2 µM (active). With `C(=C\c1c[nH]c2ccccc12)/c1ccc2ccccc2n1`, the Potency is 0.141 µM (active).

Take `COc1ccc(S(=O)(=O)N2CCCCC2)cc1NC(=O)c1[nH]c(C)c(C(C)=O)c1C`: the Potency is 15.8 µM (active). `CN(C)c1ccccc1-c1csc(N2CCC(C(N)=O)CC2)n1`: the Potency was 1.99 µM (active). For `C(=C\c1ccc2ccccc2n1)/c1cccnc1` the value was 0.25 µM (active).

For the compound `CCn1c(=O)n(CC)c2cc(S(=O)(=O)N3CCC(c4ccccc4)CC3)ccc21`, the Potency result was “inactive”. For `Cc1cc(C)cc(NC(=O)CCc2nc3sc4c(c3c(=O)[nH]2)CCCC4)c1`, the Potency entry was “inactive”. For `O=c1c(-c2ccc(F)cc2)coc2c3c(ccc12)OCCO3`, the Potency is 4.45 µM (active). Under `Fc1ccccc1-c1nc(-c2ccc(-c3nn[nH]n3)cc2)no1` stands 7.91 µM (active). Under `COc1ccc(-c2cc3cc4c(cc3cn2)OCO4)cc1` stands 1.77 µM (active); under `COc1cc(/C=C(\C#N)C(=O)Nc2cccc(C(=O)O)c2)ccc1OCc1ccc(Cl)cc1`, 8.89 µM (active); under `Oc1cc2cc(-c3csc(-c4ccc(F)cc4)n3)cc3c2n1CCC3`, 6.28 µM (active). For `CN(C)c1ccc(C(=O)OCC(=O)c2ccc[nH]2)cc1` the value was 14.1 µM (active); for `N#Cc1ccc(-c2ccc(-c3nc4ccccc4c(=O)[nH]3)o2)cc1`, “inactive”; for `CC1CCCCC1NC(=O)CN1C(=O)NC(C)(c2ccc(OC(F)F)cc2)C1=O` (configuration not stated), “inactive”. For the compound `CC(=O)N(C)c1ccc(/C=C2\C=Cc3ccccc32)cc1`, the Potency was 0.561 µM (active). Under `COc1ccc(C2CC(c3ccncc3)=NN2c2ccc(S(N)(=O)=O)cc2)cc1` (configuration not stated) stands 17.7 µM (active); under `COc1ccc(/C=C/C(=O)O/N=C(\N)c2ccccn2)cc1OC`, 14.1 µM (active); under `O=C1/C(=C/c2ccc(O)c(O)c2)Oc2ccccc21`, 6.28 µM (active). For `N#Cc1cc2cc3c(cc2nc1SCC(=O)N1CCOCC1)OCO3` the value was 4.45 µM (active); for `CCOC(=O)c1cc(-c2ccc([N+](=O)[O-])cc2)nc2c1c(=O)[nH]c(=O)n2Cc1ccccc1`, 11.2 µM (active); for `COc1cc(C)c2c(=O)cc(-c3ccccc3)oc2c1`, 6.28 µM (active).

As for `CC(=O)N1CCc2cc(Br)cc(S(=O)(=O)CCC(=O)Nc3c(C)n(C)n(-c4ccccc4)c3=O)c21`, the Potency entry is “inactive”. Under `O=c1cc(-c2ccccc2)oc2ccc(Br)cc12` stands 11.2 µM (active). On to `CC(=NNC(=O)c1cccs1)c1ccc2c(c1)OCCO2`, for which the Potency is 14.1 µM (active). As to `O=S(=O)(c1ccc2ccccc2c1)N1CCN(S(=O)(=O)c2c(F)cccc2F)CC1`, the Potency was 14.1 µM (active). With `Cc1ccc2nc3sc(C(=O)NCc4ccco4)cc3cc2c1`, the Potency was 7.05 µM (active).

For the compound `COc1ccc(S(=O)(=O)Nc2cccc3cccnc23)c([N+](=O)[O-])c1`, the Potency result is “inactive”. `Cc1cc2cc3c(cc2nc1SCC(=O)N1CCOCC1)OCO3`: the Potency result was “inactive”. Under `CN(C)N=Nc1ccc(/C=C2\C=Cc3ccccc32)cc1` stands 3.97 µM (active); under `O=c1c2ccccc2oc2c1oc1ccccc12`, 14.1 µM (active); under `Cc1ccc(S(=O)(=O)Nc2cc3c4c(c2)CCN4C(=O)CC3)cc1`, 22.3 µM (active). For `CN(C)c1ccc(/C=C/c2ccc3ccccc3[n+]2[O-])cc1` the value was 0.0792 µM (active); for `Cc1ccc2c(c1)sc1nc(=O)n(-c3ccc(Cl)c(Cl)c3)c(=O)n12`, “inactive”.
